Several values for one entry are separate records, joined by “and”; a condition that tells them apart may be missing. Equal entries are not always repeated. Over roughly 2,900 compounds, “NF-kB SEAP reporter activity, fold change vs agonist alone” has its median near 0.99; the highest 2% begin near 2.6. Many of the other results were omitted from the sample, so the highest values are more common in it than they were.

Test [1] relates to RAW-Dual. Briefly: NF-kB SEAP reporter activity, fold change vs agonist alone; higher = enhanced NF-kB activity. The note with it: cytotoxicity flag (confluency mask): not cytotoxic. In short, it runs like this:
(§1)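 RAW-Dual macrophages were seeded in DMEM at 50,000 cells/well in 384-well plates, given 50 nL of library stock by pin tool, and given a PRR agonist 1 h later. Plates were held at 37 °C, 5% CO2 for 20 hours, after which supernatant was read for IRF by QuantiLuc luminescence and for NF-κB by QuantiBlue absorbance at 620 nm. Reporter activity is expressed as fold change over wells that received agonist alone. A well was called cytotoxic when IncuCyte confluency fell below 70% of agonist controls in both mask sets.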

The test system of test [2] is RAW-Dual. The test is described as follows: NF-kB SEAP reporter activity, fold change vs agonist alone; cytotoxicity flag (confluency mask): not cytotoxic; higher = enhanced NF-kB activity. An outline of the steps: as §1
[3] abbreviates: library stock concentration (final ~1000-fold dilution): 10 mM, agonist: Imiquimod (TLR7) […].
[4] abbreviates: library stock concentration (final ~1000-fold dilution): 10 mM, agonist: MPLA (TLR4) […].
The mark [5] stands for this setting: agonist: ODN 1826 (TLR9) 0.5 ug/mL.
[6] abbreviates: agonist: Pam2CSK4 (TLR2/6) 0.1 ug/mL.
Setting [7] is: agonist: Pam3CSK4 (TLR2/1) 0.1 ug/mL.

On to `O.c1cnc2c(c1)ccc1cccnc12`, for which the results for the “NF-kB SEAP reporter activity” value in the test on RAW-Dual [1] (setting [3]) and with RAW-Dual [1] (setting [4]) were 2.78 and 2.1, respectively.
`N#Cc1ncccn1` (library stock concentration (final ~1000-fold dilution): 2 mM): the “NF-kB SEAP reporter activity” value in the test with RAW-Dual [2] (agonist: LPS (TLR4) 0.1 ug/mL) stood at 1.32; in the test on RAW-Dual [2] (setting [5]) it was 1.02; in the test with RAW-Dual [2] (setting [6]), 1.09; in the test with RAW-Dual [2] (setting [7]) it was 1.05.
For the molecule `N#Cc1ncccn1`, the “NF-kB SEAP reporter activity” value in the test with RAW-Dual [1] (library stock concentration (final ~1000-fold dilution): 2 mM, agonist: Imiquimod (TLR7) […]) worked out at 1; in the test on RAW-Dual [1] (library stock concentration (final ~1000-fold dilution): 2 mM, agonist: MPLA (TLR4) […]), 1.
For the molecule `O=C(O)c1ccc(O)c2ncccc12`, the “NF-kB SEAP reporter activity” value in the test on RAW-Dual [1] (setting [3]) was determined as 1.05; in the test with RAW-Dual [1] (setting [4]) it was 1.03.
Take `O.c1cnc2c(c1)ccc1cccnc12` (library stock concentration (final ~1000-fold dilution): 10 mM): the “NF-kB SEAP reporter activity” value in the test on RAW-Dual [2] (agonist: LPS (TLR4) 0.1 ug/mL) is 2.48; in the test with RAW-Dual [2] (setting [5]) it was 1.17; with RAW-Dual [2] (setting [6]), 1.44; with RAW-Dual [2] (setting [7]), 2.06.
In the case of `O=C(O)c1ccc(O)c2ncccc12` (library stock concentration (final ~1000-fold dilution): 10 mM), the “NF-kB SEAP reporter activity” value in the test with RAW-Dual [2] (agonist: LPS (TLR4) 0.1 ug/mL) was 1.21; in the test on RAW-Dual [2] (setting [5]), 1.04; in the test with RAW-Dual [2] (setting [6]), 0.998; in the test on RAW-Dual [2] (setting [7]), 1.4.
In the case of `CCn1cc(C(=O)O)c(=O)c2cc(F)c(N3CCN(C)CC3)cc21.CS(=O)(=O)O.O.O`, the figures for the “NF-kB SEAP reporter activity” value in the test with RAW-Dual [1] (setting [3]) and in the test on RAW-Dual [1] (setting [4]) were 0.752 and 0.814, respectively.
`CCn1cc(C(=O)O)c(=O)c2cc(F)c(N3CCN(C)CC3)cc21.CS(=O)(=O)O.O.O` (library stock concentration (final ~1000-fold dilution): 10 mM): the “NF-kB SEAP reporter activity” value came to 1.38 with RAW-Dual [2] (agonist: LPS (TLR4) 0.1 ug/mL), 0.867 in the test on RAW-Dual [2] (setting [5]), 1.01 in the test with RAW-Dual [2] (setting [6]) and 1.01 in the test on RAW-Dual [2] (setting [7]).
Regarding `Cl.Cl.OC(CN1CCN(c2cccc(Cl)c2)CC1)C(c1ccccc1)c1ccccc1` (configuration not stated), the “NF-kB SEAP reporter activity” value with RAW-Dual [1] (setting [3]) turned out to be 1.33; with RAW-Dual [1] (setting [4]), 1.04.
Regarding `Cl.Cl.OC(CN1CCN(c2cccc(Cl)c2)CC1)C(c1ccccc1)c1ccccc1` (configuration not stated) (library stock concentration (final ~1000-fold dilution): 10 mM), the “NF-kB SEAP reporter activity” value in the test on RAW-Dual [2] (agonist: LPS (TLR4) 0.1 ug/mL) came out at 0.841; in the test on RAW-Dual [2] (setting [5]), 1.02; in the test with RAW-Dual [2] (setting [6]), 0.761; in the test with RAW-Dual [2] (setting [7]), 0.956.
As for `CC(=O)OC1CC2CCC3C(CCC4(C)C3CC([N+]3(C)CCCCC3)C4OC(C)=O)C2(C)CC1N1CCCCC1` (configuration not stated), the “NF-kB SEAP reporter activity” value with RAW-Dual [1] (setting [3]) amounted to 0.939; in the test with RAW-Dual [1] (setting [4]), 0.965.
Consider `CC(=O)OC1CC2CCC3C(CCC4(C)C3CC([N+]3(C)CCCCC3)C4OC(C)=O)C2(C)CC1N1CCCCC1` (configuration not stated) (library stock concentration (final ~1000-fold dilution): 10 mM), for which the “NF-kB SEAP reporter activity” value with RAW-Dual [2] (agonist: LPS (TLR4) 0.1 ug/mL) was found to be 1.04; in the test on RAW-Dual [2] (setting [5]), 1.02; in the test with RAW-Dual [2] (setting [6]), 0.945; with RAW-Dual [2] (setting [7]), 1.01.
Consider `CCOC(=O)/C=C/c1ccc(O)c(O)c1` (library stock concentration (final ~1000-fold dilution): 10 mM), for which the “NF-kB SEAP reporter activity” value in the test with RAW-Dual [2] (agonist: LPS (TLR4) 0.1 ug/mL) is 0.633 and 0.814; in the test with RAW-Dual [2] (setting [5]), 0.407 and 0.651; in the test with RAW-Dual [2] (setting [6]), 0.658 and 0.524; in the test with RAW-Dual [2] (setting [7]) it was 0.563 and 0.481.
Regarding `NS(=O)(=O)NCCNc1nonc1C(=Nc1ccc(F)c(Br)c1)NO` (library stock concentration (final ~1000-fold dilution): 10 mM), the “NF-kB SEAP reporter activity” value in the test with RAW-Dual [2] (agonist: LPS (TLR4) 0.1 ug/mL) stood at 1.01; in the test with RAW-Dual [2] (setting [5]) it was 0.936; in the test with RAW-Dual [2] (setting [6]) it was 0.922; in the test on RAW-Dual [2] (setting [7]), 0.961.
For `NS(=O)(=O)NCCNc1nonc1C(=Nc1ccc(F)c(Br)c1)NO`, the “NF-kB SEAP reporter activity” value with RAW-Dual [1] (setting [3]) turned out to be 0.862; in the test with RAW-Dual [1] (setting [4]), 0.907.
On the same counts, the results for `CCCC(=O)Nc1ccc(OCC(O)CNC(C)C)c(C(C)=O)c1.Cl` (configuration not stated) are 1 and 1.08.
On to `CCN(CC)C(=O)Nc1ccc(OCC(O)CNC(C)(C)C)c(C(C)=O)c1.Cl` (configuration not stated) (library stock concentration (final ~1000-fold dilution): 10 mM), for which the “NF-kB SEAP reporter activity” value in the test with RAW-Dual [2] (agonist: LPS (TLR4) 0.1 ug/mL) amounted to 3.5; with RAW-Dual [2] (setting [5]), 2.46; with RAW-Dual [2] (setting [6]), 1.6; in the test with RAW-Dual [2] (setting [7]) it was 3.15.
For the molecule `CC(C)(C)NCC(O)COc1cccc2c1CCC(=O)N2.Cl` (configuration not stated), the “NF-kB SEAP reporter activity” value came out at 1.02 with RAW-Dual [1] (setting [3]) and 1.07 in the test with RAW-Dual [1] (setting [4]).
As for `CCCC(=O)Nc1ccc(OCC(O)CNC(C)C)c(C(C)=O)c1.Cl` (configuration not stated) (library stock concentration (final ~1000-fold dilution): 10 mM), the “NF-kB SEAP reporter activity” value turned out to be 1.54 in the test with RAW-Dual [2] (agonist: LPS (TLR4) 0.1 ug/mL), 1.08 in the test on RAW-Dual [2] (setting [5]), 1.11 in the test on RAW-Dual [2] (setting [6]) and 1.16 in the test on RAW-Dual [2] (setting [7]).
On to `CC(C)(C)NCC(O)COc1cccc2c1CCC(=O)N2.Cl` (configuration not stated) (library stock concentration (final ~1000-fold dilution): 10 mM), for which the “NF-kB SEAP reporter activity” value in the test on RAW-Dual [2] (agonist: LPS (TLR4) 0.1 ug/mL) worked out at 1.11; in the test with RAW-Dual [2] (setting [5]), 1.05; in the test on RAW-Dual [2] (setting [6]) it was 1.04; in the test on RAW-Dual [2] (setting [7]), 1.11.

Source of the values: the supplement of paper PMC10037445.
